High-throughput results from PubChem.
ADAM10 inh = inhibits human ADAM10 | recombinant ADAM10, EDANS/DABCYL FRET peptide cleavage, 3 h | actives 0.62% (n = 370,000) | inhibition, % at 7 µM | AID 720582;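 active = inhibition above a per-campaign cutoff equal to the mean of compounds falling between control-based bounds plus 3 SD, cut at about 20% in these data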;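 also: 0% = DMSO wells while the 100% control is not disclosed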
ADAM17 inh = inhibits human ADAM17 | inhibition, % at 6.95 µM | recombinant ADAM17, EDANS/DABCYL FRET peptide cleavage | actives 0.83% (n = 370,000);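 active = inhibition above the mean of compounds lying between control limits plus 3 SD, set per campaign, cut at about 8.5% in these data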;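 also: 0% = DMSO-only wells as the low control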
KLK7 zymogen act = proKLK7 (human) activation, primary screen; purified proKLK7, EDANS-DABCYL substrate fluorescence; 100% is mature enzyme control, 0% vehicle; activation, % at 7 µM; actives 0.9% (n = 370,000); AID 652039;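 active = activation above the mean of all tested compounds plus 3 SD, computed per campaign excluding outliers beyond control limits, cut at about 13% in these data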
PLC-beta3 inh = blocks human PLC-beta3 enzyme activity. Q01970. Purified PLC-beta3, fluorogenic substrate, fluorescence. inhibition, % at 12.2 µM. actives 0.18% (n = 370,000). AID 720704; in the data active = inhibition above about 11%;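 also: 0% = median of compound wells on plate and 100% = full blocker control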
PLCg1 inh = PLC-gamma1 (human) inhibition, primary screen; actives 0.84% (n = 370,000); P19174; purified PLC-gamma1, fluorogenic substrate, fluorescence; inhibition, % at 12.2 µM; in the data active = inhibition above about 9.5%
Target sequence (P19174 whole entry, looked up): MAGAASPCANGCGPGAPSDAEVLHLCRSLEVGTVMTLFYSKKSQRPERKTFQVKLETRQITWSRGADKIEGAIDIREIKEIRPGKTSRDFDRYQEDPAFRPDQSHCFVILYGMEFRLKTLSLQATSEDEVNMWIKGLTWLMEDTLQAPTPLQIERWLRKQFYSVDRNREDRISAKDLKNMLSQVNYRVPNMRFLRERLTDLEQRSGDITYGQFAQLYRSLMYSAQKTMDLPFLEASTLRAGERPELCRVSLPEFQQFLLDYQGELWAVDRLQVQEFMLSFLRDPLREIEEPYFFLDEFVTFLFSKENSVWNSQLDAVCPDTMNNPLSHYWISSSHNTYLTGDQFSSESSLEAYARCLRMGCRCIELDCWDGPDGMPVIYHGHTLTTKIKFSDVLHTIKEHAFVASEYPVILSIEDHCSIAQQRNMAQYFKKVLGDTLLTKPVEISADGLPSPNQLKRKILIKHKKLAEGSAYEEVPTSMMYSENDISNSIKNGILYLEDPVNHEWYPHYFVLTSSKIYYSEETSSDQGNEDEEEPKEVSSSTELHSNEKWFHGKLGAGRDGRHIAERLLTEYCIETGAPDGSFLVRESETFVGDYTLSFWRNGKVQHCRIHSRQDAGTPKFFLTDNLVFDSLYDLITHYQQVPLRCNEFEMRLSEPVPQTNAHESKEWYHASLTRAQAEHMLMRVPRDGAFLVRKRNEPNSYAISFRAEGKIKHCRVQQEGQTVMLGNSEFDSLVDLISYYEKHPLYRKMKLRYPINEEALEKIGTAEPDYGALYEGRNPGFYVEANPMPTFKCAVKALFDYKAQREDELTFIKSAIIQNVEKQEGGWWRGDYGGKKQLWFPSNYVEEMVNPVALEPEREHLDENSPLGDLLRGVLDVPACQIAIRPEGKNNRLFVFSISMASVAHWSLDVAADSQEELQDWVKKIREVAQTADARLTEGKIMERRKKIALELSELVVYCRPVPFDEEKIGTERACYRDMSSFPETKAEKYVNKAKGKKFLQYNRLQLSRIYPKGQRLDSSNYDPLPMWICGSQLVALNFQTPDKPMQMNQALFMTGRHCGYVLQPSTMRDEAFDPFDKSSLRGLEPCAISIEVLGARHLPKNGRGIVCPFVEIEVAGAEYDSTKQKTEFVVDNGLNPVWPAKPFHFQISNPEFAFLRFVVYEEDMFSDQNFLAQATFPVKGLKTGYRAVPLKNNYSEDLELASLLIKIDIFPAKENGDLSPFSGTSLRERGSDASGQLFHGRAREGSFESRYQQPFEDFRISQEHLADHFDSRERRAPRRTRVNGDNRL
ADAM10 confirm = human ADAM10 inhibition, confirmation. shares compounds with ADAM10 inh. ADAM10 QFRET peptide cleavage, EDANS fluorescence. inhibition, % at 6.95 µM. actives 1% (n = 2,100);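 active = inhibition above about 20% chosen separately for each screening run, limit read from the data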;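 also: 0% = DMSO wells and 100% = marimastat wells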
ADAM17 ctr = inhibits human ADAM17 in ADAM10 exosite counter-screen; shares compounds with ADAM10 inh; ADAM17 QFRET peptide cleavage, EDANS fluorescence; inhibition, % at 6.95 µM; actives 0.5% (n = 2,100); AID 743214;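 active = mean triplicate inhibition above the solvent-only control wells' mean plus 3 SD, cut at about 12% in these data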;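 also: 0% = DMSO wells and 100% = marimastat wells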
ADAM10 ctr = ADAM10 inhibition, counter-screen for ADAM17 exosite hits | inhibition, % at 6.95 µM | recombinant ADAM10, EDANS/DABCYL FRET peptide cleavage, 3 h | shares compounds with ADAM17 inh | AID 743256 | actives 47% (n = 2,900);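 active = mean inhibition over the triplicate runs exceeds the activity threshold set in the earlier primary screen, cut at about 20% in these data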;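 also: 0% = DMSO wells and 100% = marimastat wells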
ADAM17 confirm = confirmation of inhibitors of human ADAM17; actives 65% (n = 2,900); inhibition, % at 6.95 µM; recombinant ADAM17, EDANS/DABCYL QFRET peptide cleavage; shares compounds with ADAM17 inh;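 active = mean inhibition across replicates above the hit cutoff set in the primary screen, cut at about 8.5% in these data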;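 also: 0% = DMSO wells and 100% = marimastat wells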
Active calls of the source: *; i = inactive; . = no result shown; ! = a repeat was not active. Rows were chosen to be rich in hits. Some 2.9% of all compounds tested hit in one or more screens of this group.

SMILES	ADAM10 inh	ADAM17 inh	KLK7 zymogen act	PLC-beta3 inh	PLCg1 inh	ADAM10 confirm	ADAM17 ctr	ADAM10 ctr	ADAM17 confirm
COc1ccc(C(=O)Nc2ccc(OCC(F)(F)C(F)F)c(C(F)(F)F)c2)cc1OC	25.8*	9.0*	-0.1	-0.1	-3.2	2.8	0.5	51.6*	20.5*
CCCN1C(=O)c2[nH]nc(-c3cc(Cl)c(C)cc3O)c2C1c1ccc(O)c(OC)c1 (stereo not drawn)	20.8*	11.7*	0.1	-25.1	-17.6	3.9	0.4	34.4*	18.9*
COc1cc(NC(=O)c2cnc(N)s2)cc(C(=O)Nc2cccc(C(F)(F)F)c2)c1	19.9*!	9.8*!	0.0	-7.4	-0.3	6.4	2.0	22.2*	14.0*
O=C(NCc1ccccc1)C1c2ccccc2OCC(=O)N1Cc1ccco1 (stereo not drawn)	-10.1	-0.7	0.1	-1.4	-3.0	.	.	.	.
COC(=O)[C@]12C[C@H](CC(=O)NCCC(C)C)C(=O)N(Cc3ccc(Cl)cc3Cl)C1=C[C@H](C(C)(C)C)O[C@@H]2C	5.9	0.8	0.6	3.0	-0.2	.	.	.	.
CCOC(=O)c1cc(-c2ccccc2C)nn1CC1CC(c2ccc(OC)cc2)=NO1 (stereo not drawn)	20.9*	10.3*	1.2	2.7	4.7	5.3	1.4	17.8	10.2*
COc1ccc(-c2csc3ncnc(Oc4cccc5ccc(C)nc45)c23)cc1	20.5*	8.9*	0.2	-3.5	-0.5	6.4	2.3	13.8	7.6
COc1ccc2cc3cc(C(=O)NCCC(C)C)oc3nc2c1	i	-379.5	-15.2	-166.0	-130.4	.	.	.	.
CN(CC(=O)Nc1cccc(F)c1)C(=O)Cc1n[nH]c(=O)c2ccccc12	2.1	-0.4	-0.3	1.7	0.0	.	.	.	.
CN=C1c2cc3cc(OC)ccc3n2CCN1C	-18.8	-8.0	1.2	-318.5	-219.5	.	.	.	.
CCCCC(=O)Nc1c(-c2ccc(OC)c(OC)c2)c(=O)c2ccccc2n1C	0.8	-1.0	-0.4	-17.3	-11.4	.	.	.	.
COc1ccc(Nc2oc(COc3cccc(C)c3)nc2C#N)cc1	29.7*	10.3*	-1.0	1.7	4.1	4.3	1.4	20.7*	13.0*
C=CC[C@@H](CC(=O)N[C@@H](CO)Cc1ccccc1)C(=O)N[C@H](COC(=O)[C@@H](CC=C)CC(=O)OC(C)(C)C)Cc1c[nH]c2ccccc12	26.5*	8.7*	1.5	3.2	3.1	4.3	0.5	39.0*	18.5*
O=C(NCCc1c[nH]c2ccccc12)c1ccc(Sc2ccccc2Cl)c([N+](=O)[O-])c1	22.9*	9.1*	0.1	1.6	5.9	9.4	4.6	26.9*	18.9*
Cc1cc(C)c(-c2cc(NC(=O)COC(=O)c3ccc(C#N)cc3)n(-c3ccccc3)n2)cc1C	22.5*	9.1*	-0.7	-1.9	0.4	14.5	4.5	22.3*	13.0*
COc1ccc(CCN(Cc2cccs2)S(=O)(=O)c2ccc(C)s2)cc1OC	2.3	3.5	0.2	-3.1	4.1	.	.	.	.
CN(C)S(=O)(=O)c1cccc(NC(=O)CSc2nc3ccccc3n2-c2ccccc2)c1	19.9*	10.2*	0.3	-4.1	-0.4	6.7	2.5	24.0*	12.5*
O=C(NC1CCCC1)[C@@H]1CCCN1C(=O)[C@H](Cc1cccnc1)NC(=O)N1CCOCC1	-3.1	-3.1	-0.1	2.5	-0.5	.	.	.	.
COC(=O)[C@@]12C[C@@H](CC(=O)NCCCCc3ccccc3)C(=O)N(Cc3ccc4c(c3)OCO4)C1=CCC(C)(C)C2	27.3*	16.7*	0.7	0.0	0.7	5.3	2.5	28.5*	15.0*
C=CCC[C@@H](Cc1ccc(F)cc1)C(=O)OC[C@@H](Cc1c[nH]c2ccccc12)NC(=O)[C@H](CC=C)CC(=O)N(CCO)Cc1ccccc1	40.2*	16.9*	0.4	1.5	5.4	12.7	2.8	68.7*	25.9*
N#Cc1cc2ccccc2nc1SCC(=O)Nc1ccc(S(=O)(=O)N2CCCC2)cc1	28.9*	11.8*	-57.2	-44.5	-17.3	5.8	3.6	-6.1	1.9
COc1cc(/C=N/Nc2ccc([N+](=O)[O-])cc2S(=O)(=O)N2CCOCC2)cc(OC)c1OC	-1.7	2.1	0.6	5.2	3.3	.	.	.	.
COc1cc(C(O)c2nc(-c3ccc4ccccc4c3)cs2)ccc1F (stereo not drawn)	49.3*	23.1*	0.6	-0.7	6.0	11.5	2.6	21.8*	14.7*
CCN(CC)C(=O)[C@H]1C[C@H](CC(=O)NC(C)(C)C)C(=O)N2CCc3c([nH]c4ccc(Cl)cc34)[C@]12C	2.0	-0.7	0.6	2.0	-1.3	.	.	.	.
O=c1c(O)c(-c2ccc(O)cc2)oc2cc(O)cc(O)c12	20.6*	8.9*	-9.1	-118.7	-83.9	-1.8	0.1	-4.8	3.2
SMILES	ADAM10 inh	ADAM17 inh	KLK7 zymogen act	PLC-beta3 inh	PLCg1 inh	ADAM10 confirm	ADAM17 ctr	ADAM10 ctr	ADAM17 confirm
Cc1cc(=O)oc2c3c(cc(OCC(=O)NCc4ccccc4)c12)OC(C)(C)CC3	i	-340.4	-13.8	-386.8	-285.4	.	.	.	.
Cc1c(-n2cc(C(=O)c3cc(F)ccc3O)cc(C#N)c2=O)c(=O)n(-c2ccccc2)n1C	3.4	-0.5	1.6	-6.2	0.5	.	.	.	.
C[C@H]1[C@@H](O)CC[C@@]23CCCN2C(=O)CCC[C@@H]13	-6.3	-3.4	.	1.2	-1.1	.	.	.	.
Cc1ccc(C2Oc3ccccc3C3=C2C(c2cccs2)n2ncnc2N3)cc1 (stereo not drawn)	-138.5	-35.4	-8.8	-190.1	-167.2	.	.	.	.
CSc1ncnc2c1ncn2CCCNCCCc1ccccc1	-18.0	-2.1	0.2	-10.6	0.3	.	.	.	.
COc1ccc(OCc2nc(C#N)c(N3CCN(c4ccc(OC)cc4)CC3)o2)cc1	28.7*	15.5*	1.6	3.8	4.3	4.9	1.5	12.4	3.7
CCN(CC(=O)Nc1cc(Cl)ccc1C)C(=O)C1CC(=O)N(Cc2ccccc2)C1 (stereo not drawn)	-2.9	-6.9	0.2	-7.8	0.8	.	.	.	.
O=C(Oc1ccc(OC(=O)c2ccco2)c(S(=O)(=O)c2ccc(Cl)cc2)c1)c1ccco1	26.4*	8.8*	-0.5	3.3	2.3	4.2	1.6	19.7	9.7*
